Source: PMC4336329 (PLoS ONE, 2015)
About 14,000 (4.5%) of roughly 310,000 compounds showed an effect of 50% or more. Effects have a minus sign here. This is one part of a sample in which strong results are shown more often than they occur.

biological target: human ether-à-go-go-related gene (hERG) potassium channel (human, UniProt Q12809); assay: primary screen, population patch clamp on CHO cells stably expressing hERG; higher = less effect of the substance
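Further: peak tail current of the secondary pulse compared with the same well before compound.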

human ether-à-go-go-related gene (hERG) potassium channel, sequence (Q12809 whole entry, looked up): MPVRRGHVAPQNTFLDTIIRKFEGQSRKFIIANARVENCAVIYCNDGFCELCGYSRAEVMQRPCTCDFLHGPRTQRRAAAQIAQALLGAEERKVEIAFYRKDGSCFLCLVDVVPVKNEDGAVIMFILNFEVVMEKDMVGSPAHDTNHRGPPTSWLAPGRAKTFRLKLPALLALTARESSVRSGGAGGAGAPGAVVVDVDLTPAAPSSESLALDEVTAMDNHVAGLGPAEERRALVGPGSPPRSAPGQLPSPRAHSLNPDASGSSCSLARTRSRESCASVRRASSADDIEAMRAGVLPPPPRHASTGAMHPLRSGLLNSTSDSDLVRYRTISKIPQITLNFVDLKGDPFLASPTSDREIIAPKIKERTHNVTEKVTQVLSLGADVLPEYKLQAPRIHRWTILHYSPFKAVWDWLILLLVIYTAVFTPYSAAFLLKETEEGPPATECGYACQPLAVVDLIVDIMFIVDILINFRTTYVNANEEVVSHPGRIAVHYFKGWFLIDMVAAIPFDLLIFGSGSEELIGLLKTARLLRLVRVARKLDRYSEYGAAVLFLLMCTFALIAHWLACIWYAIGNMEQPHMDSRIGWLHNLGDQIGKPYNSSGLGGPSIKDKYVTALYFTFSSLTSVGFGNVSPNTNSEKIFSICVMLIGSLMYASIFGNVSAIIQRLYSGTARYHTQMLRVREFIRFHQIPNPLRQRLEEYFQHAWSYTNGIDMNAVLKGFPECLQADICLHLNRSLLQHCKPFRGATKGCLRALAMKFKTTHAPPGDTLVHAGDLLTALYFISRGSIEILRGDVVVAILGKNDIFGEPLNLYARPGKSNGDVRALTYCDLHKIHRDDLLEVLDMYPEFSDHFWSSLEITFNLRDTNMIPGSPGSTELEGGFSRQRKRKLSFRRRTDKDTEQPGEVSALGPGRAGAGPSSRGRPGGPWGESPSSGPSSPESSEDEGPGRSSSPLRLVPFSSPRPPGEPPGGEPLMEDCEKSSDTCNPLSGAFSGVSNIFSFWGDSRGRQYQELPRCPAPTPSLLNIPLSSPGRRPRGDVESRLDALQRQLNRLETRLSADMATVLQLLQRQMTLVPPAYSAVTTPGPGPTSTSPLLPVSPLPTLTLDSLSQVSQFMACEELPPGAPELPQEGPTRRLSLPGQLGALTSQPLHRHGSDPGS

Compared with `Clc1ccc(-[n+]2c(-c3cccc(Br)c3)[nH]c3nc4ccccc4nc32)cc1`, `Cc1c(Cl)cccc1NC(=O)COC(=O)c1c2c(nc3ccccc13)CCN(Cc1ccccc1)C2` is lower in “hERG current change (%, negative = inhibition) at 10uM” value: 13.5% for the first, 2.82% for the second.

First: Cc1ccc(S(=O)(=O)NC(=O)COc2ccccc2C)c(C)c1
Second: Cc1cc(C)cc(NC(=O)CSc2ncc(S(=O)(=O)c3ccccc3)c(=O)[nH]2)c1
The “hERG current change (%, negative = inhibition) at 10uM” value of the first is lower: -21.9% for the first, 13.6% for the second.

Going from `Cc1ccc(C(=O)NNC(=O)Cn2nnc3ccccc32)cc1` to `CN1C(=O)C(CC(=O)Nc2ccccc2F)N(NC(=O)c2ccc(Br)cc2)C1=S` (stereo not drawn), the “hERG current change (%, negative = inhibition) at 10uM” value falls from 13.3% to 6.5%.

Going from `NC(=O)COc1cccc(/C=N/NC(=O)c2ccc(-n3cccc3)cc2)c1` to `CCOc1cc(/C=N/NC(=O)c2ccc(O)cc2)ccc1Oc1nc(Cl)ncc1F`, the “hERG current change (%, negative = inhibition) at 10uM” value falls from 13.5% to -7.77%.

Compared with `CCN(CC)CCN(Cc1cc2cc3c(cc2[nH]c1=O)OCCO3)C(=S)NCC(C)C`, `CCN(CC)CCN(Cc1cc2cc3c(cc2[nH]c1=O)OCO3)C(=S)NCC(C)C` is lower in “hERG current change (%, negative = inhibition) at 10uM” value: -4.96% for the first, -55.1% for the second.

Compared with `CC(C)CNC(=S)N(CCN(C)C)Cc1cc2cc3c(cc2[nH]c1=O)OCO3`, `CCc1cc(=O)oc2cc(C)c3c(C)coc3c12` is higher in “hERG current change (%, negative = inhibition) at 10uM” value: 0.354% for the first, 16.3% for the second.

Compared with `S=C1NCCOCCNC(=S)NCCOCCOCCOCCN1`, `COC(=O)CCC(=O)N1CCCC(N2CCN(c3ccc(OC)cc3)CC2)C1` (stereo not drawn) is lower in “hERG current change (%, negative = inhibition) at 10uM” value: 10.2% for the first, -1.47% for the second.

Compared with `CCOC(=O)C1=C(C)NC(=O)C(C(N)=O)C12CCCCC2` (stereo not drawn), `NC(=O)c1ccsc1NC(=O)COC(=O)C1=NNC(=O)CC1` is lower in “hERG current change (%, negative = inhibition) at 10uM” value: 12.4% for the first, 8.28% for the second.

Compared with `CC(C)NC(=O)CN1C(=O)CSc2ccc(S(=O)(=O)N3CCCC3)cc21`, `COCCNC(=O)Cn1cnc2ccc(S(=O)(=O)N3CCC(C)CC3)cc2c1=O` is lower in “hERG current change (%, negative = inhibition) at 10uM” value: 15.6% for the first, -15.1% for the second.

First: COc1ccc(N2CCN(C3CCCN(Cc4cccc(C(C)=O)c4)C3)CC2)cc1 (stereo not drawn)
Second: COc1ccc(N2CCN(C3CCCN(Cc4cccc(C)c4)C3)CC2)cc1 (stereo not drawn)
The “hERG current change (%, negative = inhibition) at 10uM” value of the first is higher: -30.2% for the first, -32.8% for the second.

Compared with `CSc1ccc(CN2CCCC(N3CCN(c4ccccc4)CC3)C2)cc1` (stereo not drawn), `COc1ccc(CN2CCCC(N3CCN(c4ccc(OC)cc4)CC3)C2)cc1` (stereo not drawn) is higher in “hERG current change (%, negative = inhibition) at 10uM” value: -64.2% for the first, -45% for the second.

Compared with `COc1ccc(N2CCN(C3CCCN(Cc4cccc(OC)c4)C3)CC2)cc1` (stereo not drawn), `CCOc1ccc(CN2CCCC(N3CCN(c4ccc(OC)cc4)CC3)C2)cc1` (stereo not drawn) is higher in “hERG current change (%, negative = inhibition) at 10uM” value: -64.4% for the first, -64% for the second.

Going from `COc1ccccc1N1CCN(C2CCCN(Cc3ccccc3OCCO)C2)CC1` (stereo not drawn) to `COc1ccccc1N1CCN(C2CCCN(Cc3c(F)cccc3F)C2)CC1` (stereo not drawn), the “hERG current change (%, negative = inhibition) at 10uM” value rises from -25.5% to -16.3%.

Compared with `OCCOc1ccc(CN2CCCC(N3CCN(c4ccc(F)cc4)CC3)C2)cc1` (stereo not drawn), `COc1ccc(N2CCN(C3CCCN(Cc4ccc(F)c(F)c4)C3)CC2)cc1` (stereo not drawn) is higher in “hERG current change (%, negative = inhibition) at 10uM” value: -69.8% for the first, -64.6% for the second.

First: CCN(C1CCS(=O)(=O)C1)S(=O)(=O)c1ccc2ccccc2c1 (stereo not drawn)
Second: COc1ccc(N2CCN(C3CCCN(S(=O)(=O)c4ccccc4)C3)CC2)cc1 (stereo not drawn)
The “hERG current change (%, negative = inhibition) at 10uM” value of the first is higher: -10.5% for the first, -31.1% for the second.

Compared with `Cc1c[n+](CC(=O)c2ccccc2)cs1.[Br-]`, `CCN(C(=O)COc1ncnc2sccc12)c1ccccc1` is higher in “hERG current change (%, negative = inhibition) at 10uM” value: 22% for the first, 63.8% for the second.

First: COc1ccc(NC(=O)CSCC(=O)Nc2ccccc2N2CCCC2)cc1
Second: COc1ccc(CC2(CO)CCN(C(=O)NCc3ccccc3)CC2)cc1
The “hERG current change (%, negative = inhibition) at 10uM” value of the first is lower: -7.76% for the first, -2.8% for the second.

Going from `CCOC(=O)c1csc(NC(=O)c2ccc(OCC)cc2)n1` to `COc1ccc(CNC(=O)COC(=O)c2n[nH]c3ccccc23)cc1`, the “hERG current change (%, negative = inhibition) at 10uM” value rises from -14.9% to 7.27%.

First: Cc1ccccc1C(=O)OC1OC(=O)C(Cl)=C1Nc1ccc(C(=O)O)cc1 (stereo not drawn)
Second: O=C(Nc1ccccc1)c1ccc(-c2ccc([N+](=O)[O-])cc2)o1
The “hERG current change (%, negative = inhibition) at 10uM” value of the first is higher: 24.4% for the first, 4.73% for the second.

First: CCc1ccc(S(=O)(=O)N2CCCC(N3CCN(c4ccc(OC)cc4)CC3)C2)cc1 (stereo not drawn)
Second: COc1ccc(S(=O)(=O)N2CCN3CCCC3C2)cc1 (stereo not drawn)
The “hERG current change (%, negative = inhibition) at 10uM” value of the first is lower: -65.4% for the first, 22.7% for the second.

Going from `CC1CCCCN1CCCNc1ccc(C(CC(N)=O)NC(=O)Cc2cccc3ccccc23)cc1[N+](=O)[O-]` (stereo not drawn) to `Cc1ccc(CCNC(=O)C2CC(c3ccccc3[N+](=O)[O-])=NO2)cc1` (stereo not drawn), the “hERG current change (%, negative = inhibition) at 10uM” value falls from -14.6% to -20.7%.

Going from `Nc1nc(Oc2ccc(F)cc2)c(Br)c(=O)[nH]1` to `Cc1cc(=O)[nH]c(Nc2ccc(Cl)cc2)n1`, the “hERG current change (%, negative = inhibition) at 10uM” value rises from 7.49% to 15%.

First: COc1ccc(-c2c(-c3ccc(OCC(=O)NN)cc3O)n[nH]c2C(F)(F)F)cc1
Second: O=C(Nc1ncn[nH]1)c1cc(S(=O)(=O)Nc2cccc(C(F)(F)F)c2)ccc1Cl
The “hERG current change (%, negative = inhibition) at 10uM” value of the first is lower: -5.25% for the first, 17.8% for the second.

Going from `C/C(CC(=O)Nc1cc(Cl)ccc1Cl)=N\NC(=O)c1ccco1` to `CCOCC(=O)Nc1cc(-c2cn3cccnc3n2)ccc1C`, the “hERG current change (%, negative = inhibition) at 10uM” value rises from -6.6% to 6.69%.

Compared with `Cc1c(C=O)n(C)n(-c2ccccc2)c1=O`, `COc1ccc(C2SCC(=O)N2c2c(C)n(C)n(-c3ccccc3)c2=O)cc1OC` (stereo not drawn) is higher in “hERG current change (%, negative = inhibition) at 10uM” value: 11.5% for the first, 13.6% for the second.

Going from `Cl.O=C(c1ccco1)N1CCN(C/C=C/c2ccccc2)CC1` to `O=C(c1ccc(Br)o1)N1CCN(C/C=C/c2ccccc2)CC1`, the “hERG current change (%, negative = inhibition) at 10uM” value falls from -38% to -61.8%.

Compared with `O=C(c1ccc(Br)s1)N1CCN(C/C=C/c2ccccc2)CC1`, `O=C(c1cc2ccccc2o1)N1CCN(C/C=C/c2ccccc2)CC1` is lower in “hERG current change (%, negative = inhibition) at 10uM” value: -40.6% for the first, -62.2% for the second.

First: O=C(c1cc2ccccc2o1)N1CCN(S(=O)(=O)/C=C/c2ccccc2)CC1
Second: Cl.O=C(c1cc2ccccc2o1)N1CCN(Cc2ccccc2)CC1
The “hERG current change (%, negative = inhibition) at 10uM” value of the first is higher: -30.8% for the first, -32.6% for the second.

Going from `S=c1[nH]nc(-c2cccs2)n1Cc1ccccc1` to `COc1ccc(CCC(C)N2CCC(CO)(Cc3ccccc3)CC2)cc1` (stereo not drawn), the “hERG current change (%, negative = inhibition) at 10uM” value falls from 9% to -73.4%.

First: CCCN1C2CCCC1CC(NC(=O)NC1CCCCC1)C2 (stereo not drawn)
Second: O=C(NC1CCCCC1)c1ccc(-c2cccc([N+](=O)[O-])c2)o1
The “hERG current change (%, negative = inhibition) at 10uM” value of the first is lower: -12.4% for the first, 12.4% for the second.

Compared with `CCn1c(CSc2nc3ccccc3s2)nnc1SCC(=O)c1ccc(O)cc1O`, `CN(C)CCOC(c1ccc(Cl)cc1)c1ccccn1.O=C(O)/C=C/C(=O)O` (stereo not drawn) is lower in “hERG current change (%, negative = inhibition) at 10uM” value: 12.2% for the first, -43% for the second.

Compared with `Cn1c(SCC(=O)N2CCCCC2)nc2cccnc21`, `CN1CCN(C(=O)c2cc3cc(Cl)ccc3[nH]2)CC1.Cl` is lower in “hERG current change (%, negative = inhibition) at 10uM” value: 22.2% for the first, -35.7% for the second.

Compared with `COC(=O)c1cc2n(n1)CCN(Cc1ccc(C)cc1)C2=O`, `COc1ccc(CC2(CO)CCN(S(=O)(=O)c3sccc3C)CC2)cc1` is lower in “hERG current change (%, negative = inhibition) at 10uM” value: 1.46% for the first, -20.9% for the second.

First: CCN1CCN(C(=O)c2cc3cc(Cl)ccc3[nH]2)CC1
Second: CCN1CCN(C(=O)c2cc3cc(F)ccc3[nH]2)CC1
The “hERG current change (%, negative = inhibition) at 10uM” value of the first is higher: -59.8% for the first, -65% for the second.

First: CCOC(=O)N1CCN(C(=O)c2cc3cc(Cl)ccc3[nH]2)CC1
Second: CCOC(=O)N1CCN(C(=O)c2cc3cc(F)ccc3[nH]2)CC1
The “hERG current change (%, negative = inhibition) at 10uM” value of the first is higher: -15.7% for the first, -19.8% for the second.

First: O=C(c1cc2cc(F)ccc2[nH]1)N1CCN(c2ccc(F)cc2)CC1
Second: C=CCN1C(=O)CSc2ccc(C(=O)NCc3ccc(F)cc3)cc21
The “hERG current change (%, negative = inhibition) at 10uM” value of the first is higher: -4.93% for the first, -21.3% for the second.

Going from `CC(=O)Nc1ccc(S(=O)(=O)N(c2cccnc2)S(=O)(=O)c2ccc(NC(C)=O)cc2)cc1` to `CC(=O)Nc1ccc(NC(=O)c2ccc(-c3ccc([N+](=O)[O-])cc3)o2)cc1`, the “hERG current change (%, negative = inhibition) at 10uM” value falls from -3.89% to -14.5%.

Compared with `Cc1ccc(C(OCCN(C)C)c2cccc(C(F)(F)F)c2)cc1.O=C(O)/C=C\C(=O)O` (stereo not drawn), `CN(C)CCO[C@@H](c1ccc(Cl)cc1)c1ccccn1.O=C(O)/C=C\C(=O)O` is higher in “hERG current change (%, negative = inhibition) at 10uM” value: -58.6% for the first, -29.5% for the second.

Going from `CCOc1cc(/C=N\Nc2ncc(F)c(N3CCOCC3)n2)ccc1Oc1nc(Cl)ncc1F` to `COc1ccc(/C=N\Nc2ncc(F)c(N3CCOCC3)n2)cc1OC`, the “hERG current change (%, negative = inhibition) at 10uM” value rises from -51.8% to -31.1%.

Going from `CCS(=O)(=O)N1CCN(S(=O)(=O)c2ccc(F)cc2)CC1` to `COc1cccc(CC2(CO)CCN(S(=O)(=O)c3ccc(OC)cc3OC)CC2)c1`, the “hERG current change (%, negative = inhibition) at 10uM” value rises from -18.4% to -10.7%.

Compared with `O=C(NC1CCC(O)CC1)c1ccc(-c2ccc(Cl)cc2)o1` (stereo not drawn), `O=C(NC1CCC(O)CC1)c1ccc(-c2ccc([N+](=O)[O-])cc2)o1` (stereo not drawn) is lower in “hERG current change (%, negative = inhibition) at 10uM” value: -21.8% for the first, -76.2% for the second.

First: O=C(NC1CN2CCC1CC2)c1ccc(-c2ccc([N+](=O)[O-])cc2)o1 (stereo not drawn)
Second: COc1ccc(CC2(CO)CCN(C(C)COc3ccccc3)CC2)cc1 (stereo not drawn)
The “hERG current change (%, negative = inhibition) at 10uM” value of the first is higher: -64% for the first, -82% for the second.

First: Cc1ccc(CCSCC(=O)O)cn1
Second: COC(=O)CCCC(=O)N1CCC(CO)(CCc2ccccc2)CC1
The “hERG current change (%, negative = inhibition) at 10uM” value of the first is higher: 18.9% for the first, -23.8% for the second.

Compared with `CN(C)S(=O)(=O)N1CCC(CO)(CCc2ccccc2)CC1`, `CSCC(C)N1CCC(CO)(CCc2ccccc2)CC1` (stereo not drawn) is lower in “hERG current change (%, negative = inhibition) at 10uM” value: -8.86% for the first, -29.4% for the second.

First: CC(COc1ccccc1)N1CCC(CO)(CCc2ccccc2)CC1 (stereo not drawn)
Second: CSCC(C)N1CCC(CO)(CCCc2ccccc2)CC1 (stereo not drawn)
The “hERG current change (%, negative = inhibition) at 10uM” value of the first is lower: -80.3% for the first, -55.7% for the second.
